Assay outcomes from PubChem.
Sampled rows, rich in hits. Any-hit rate of the full collection: about 3.5%.
ATG4B inh = inhibitors of human ATG4B cysteine protease. Q9Y4P1. ATG4B cleavage of LC3-PLA2, NBD-HPC fluorescence, 1 h. inhibition, % at 8.33 µM. 340,000 compounds, 0.51% hits. AID 504462; in the data active = inhibition above about 40%
SKN-1 inh = inhibitors of C. elegans SKN-1; C. elegans VP596 Pgst-4::GFP/RFP ratio, acrylamide-induced, 24 h; inhibition, % at 21.8 µM; 360,000 compounds, 0.49% hits; AID 624304;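 active = interference check ratio from 0.5 to 1.5 plus GFP to RFP signal ratio inhibition reaching or exceeding a fixed threshold, cut at about 30% in these data, passing the limit was not always enough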
Myeloid diff 2 = compounds promoting myeloid differentiation. ER-HoxA9 myeloid progenitors, lysozyme-GFP differentiation, flow cytometry. 360,000 compounds, 1% hits. AID 624256. calls only at 10 µM;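 active = normalized GFP-positive differentiation at or above the plate's own cutoff, the solvent-only control mean plus 3 SD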;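 also: cells exposed to compound for four days before flow analysis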
CHRM1 agonist = human M1 muscarinic receptor agonism; P11229; CHO-K1 hM1, Fluo-8 calcium fluorescence, agonist mode; 0% DMSO, 100% acetylcholine EC100; activation, % at 3 µM; 360,000 compounds, 0.33% hits; AID 588814;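 active = activation above the run's mean compound activation plus 3 SD, cut at about 16% in these data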;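 also: peak over basal fluorescence ratio within a 140 s kinetic read after compound addition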
Target sequence (P11229 whole entry, looked up): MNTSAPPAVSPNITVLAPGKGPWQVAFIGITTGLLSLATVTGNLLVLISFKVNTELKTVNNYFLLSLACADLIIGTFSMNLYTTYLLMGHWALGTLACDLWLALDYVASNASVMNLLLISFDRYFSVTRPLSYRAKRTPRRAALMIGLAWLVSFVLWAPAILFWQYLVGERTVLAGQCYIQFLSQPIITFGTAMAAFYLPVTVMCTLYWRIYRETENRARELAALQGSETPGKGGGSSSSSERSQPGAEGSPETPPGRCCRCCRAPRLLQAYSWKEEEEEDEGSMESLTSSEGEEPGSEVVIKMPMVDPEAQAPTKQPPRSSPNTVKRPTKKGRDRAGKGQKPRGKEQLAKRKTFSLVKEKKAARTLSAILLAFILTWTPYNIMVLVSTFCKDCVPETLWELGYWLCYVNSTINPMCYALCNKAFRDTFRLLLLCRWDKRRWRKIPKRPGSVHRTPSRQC
CHRM1 antagonist = antagonists of human M1 muscarinic receptor | P11229 | CHO-K1 hM1, Fluo-8 calcium fluorescence, ACh EC80 antagonist | inhibition, % at 3 µM | 360,000 compounds, 1.3% hits;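 active = percent inhibition above its own plate's cutoff, namely the mean of that plate's compound wells plus 3 SD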;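 also: peak over basal fluorescence ratio during 140 s after agonist addition; 0% = ACh EC80 plus DMSO and 100% = DMSO alone without agonist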
CHRM1 PAM = human CHRM1 positive allosteric modulation; CHO-K1 hM1, Fluo-8 calcium fluorescence, ACh EC20; 0% = ACh EC20, 100% = maximal ACh; activation, % at 3 µM; 360,000 compounds, 0.088% hits; AID 588819; in the data active = activation above about 19%, passing the limit was not always enough
Myeloid diff CP1 = myeloid differentiation induction | shares compounds with Myeloid diff 2 | ER-HoxA9 myeloid progenitors, GFP/Mac1 double-positive flow | calls only | 2,300 compounds, 2% hits | AID 651706;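 active = share of green or green-and-red cells above 9 and 9% in run 1 or 4 and 3% in run 2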
GFP autofluor = compound fluorescence in myeloid differentiation counter-screen; shares compounds with Myeloid diff 2; 2,300 compounds, 7.4% hits; ER-HoxA9 myeloid progenitors, no estrogen, GFP autofluorescence flow cytometry; vehicle wells 0%, positive control 100%; AID 651707; fluorescence response, % (test concentration not listed);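 active = over 5% cells positive for green fluorescent reporter, or over 2% positive for both it and APC stain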;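 also: range taken on the double positive population between DMSO and positive control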
* = called active by the depositor; i = inactive; ? = inconclusive; · = no result shown; + = active, no number.

SMILES	ATG4B inh	SKN-1 inh	Myeloid diff 2	CHRM1 agonist	CHRM1 antagonist	CHRM1 PAM	Myeloid diff CP1	GFP autofluor
Cc1ccccc1Nc1nc(N)nc(CSc2n[nH]c(N)n2)n1	1	-13	+	-3	-3	2	i	0
CC1(C)CN(CCc2ccccc2)C(=O)[C@H]1CC(=O)Nc1ccccc1	·	2	+	0	-5	6	i	10*
O=S(=O)(N1CCCCC1)N1CCN(c2cc(Cl)ccc2Cl)CC1	11	6	i	-9	-8	4	·	·
Cc1cccc(NC(=O)c2ccco2)c1C	7	10	i	-4	-14	3	i	0
CCC(C)Nc1nc(OC(C(F)(F)F)C(F)(F)F)nc(OC(C(F)(F)F)C(F)(F)F)n1 (centres undefined)	-9	-28	+	-1	-1	0	i	0
CC(C)=CCC/C(C)=C/CNC(=O)C[C@H]1C[C@H](C(=O)N2CCCCC2)[C@@]2(C)c3[nH]c4ccc(Cl)cc4c3CCN2C1=O	-1	-23	+	0	-17	8	i	0
O=C(NC1CC1)C1CCN(Cc2cnn(-c3ccccc3)c2-n2cccc2)CC1	-6	2	+	-4	7	-5	i	1
O=C(O)c1ccccc1N/N=C/c1c(Sc2nnnn2-c2ccccc2)nc2ccccn2c1=O	-10	16	+	0	5	10	+	2
CC(=O)Nc1ccc(S(=O)(=O)N2CCN(CC(O)COc3ccc4ccccc4c3)CC2)cc1 (centres undefined)	-5	-4	i	0	34*	-21	i	0
Oc1ccc(Br)cc1-c1ccnn1-c1ccccc1	0	-2	+	-2	-18	11	i	0
Clc1cc(Cl)cc(Nc2ccccc2CN(C/C=C/c2ccc3c(c2)OCO3)Cc2ccccc2)c1	·	-13	i	-1	0	2	i	0
c1ccc(Nc2cccc3ccccc23)cc1	14	17	i	-4	0	-1	i	0
COc1ccc(S(=O)(=O)N2CCN(CCOc3ccccc3Cl)CC2)cc1OC	-36	8	i	1	-9	5	i	0
CC(=O)Oc1cc(C)cc2oc(=O)cc(-c3ccccc3)c12	-3	0	i	-9	-17	7	i	0
CC1CC(C)CN(CC(=O)N2CCCc3c2c(=O)oc2ccc(OCc4ccccc4)cc32)C1 (centres undefined)	-5	-6	i	-6	1	-9	·	·
CNC(=O)C[C@H]1C(=O)N(C2CCCCC2)C[C@@H]1CSC	·	-2	i	-1	2	-4	·	·
CCCCN1C(=O)C(CC(=O)NCCc2ccccn2)CC(C(=O)N(C)C)=C1C (centres undefined)	·	14	i	-3	-11	1	i	18*
CCOc1ncccc1C(=O)N1CCN(S(=O)(=O)c2ccc3ccccc3c2)CC1	-8	-4	i	-5	-7	1	i	0
CN(CC(=O)Nc1ccc(F)cc1)C(=O)COC(=O)C1=COCCO1	6	8	?	-2	-19	7	·	·
C[C@@H]1CN([C@@H](C)CO)C(=O)CCCn2nncc2CO[C@H]1CN(C)Cc1ccccc1C(F)(F)F	·	-7	i	0	-14	10	·	·
CCc1ccc(/C=C/c2c([N+](=O)[O-])c(=O)n(C)c(=O)n2C)cc1	-2	-9	i	-3	-21	14	i	1
CC1CN(C(=O)c2ccc(NS(=O)(=O)c3cccc(Cl)c3)cc2)CC(C)O1 (centres undefined)	-3	16	i	0	-4	8	·	·
CCc1ccc(/C=N/NC(=O)Cc2cccn2C)cc1	-9	-7	i	-1	-4	9	·	·
COc1ccccc1Cc1c(-c2cccc(Cl)c2)nc2ccc(Br)cn12	·	9	+	-3	-3	1	i	41*
Nc1nccc(NCCSCc2ccccc2)n1	-3	-8	+	-3	20	-15	i	0
SMILES	ATG4B inh	SKN-1 inh	Myeloid diff 2	CHRM1 agonist	CHRM1 antagonist	CHRM1 PAM	Myeloid diff CP1	GFP autofluor
O=C(O)c1ccccn1	0	5	i	-2	-23	1	·	·
C=Cn1cc[n+](CC(=O)c2ccc(OC)cc2)c1	-9	-1	+	-8	-6	-2	i	1
Cc1nnc(SCC(=O)N2c3ccccc3CC2C)s1 (centres undefined)	-5	1	i	-6	-2	0	·	·
COc1ccc(-c2cc(NC=O)c3ncc(-c4cccc(C(F)(F)F)c4)n3c2)c(OC)c1	·	-15	+	-3	-4	4	i	0
O=[N+]([O-])c1ccc(-c2ccc(/C=N/Nc3nc(N4CCCC4)nc(N4CCCC4)n3)o2)cc1	-4	17	+	-5	-9	7	i	6.0*
c1ccc(-c2cn(-c3ccccc3)c3[n+]2CCCS3)cc1	1	-1	i	-8	7	-6	·	·
Cc1ccc(S(=O)(=O)CC(=O)Nc2nc3ccc(S(N)(=O)=O)cc3s2)cc1	-7	-7	i	-2	0	5	·	·
COc1cc2c(cc1N/C=C(\C#N)c1nc(-c3ccc(F)cc3)cs1)oc1ccccc12	1	-3	+	-1	-11	8	i	7.2*
Cc1ccc(-c2c(C(=O)N/N=C/c3ccc(OC(C)C)cc3)nnn2-c2nonc2N)cc1	-1	-2	i	11	0	15	·	·
O=C(c1ccc(S(=O)(=O)c2ccccc2Cl)c([N+](=O)[O-])c1)N1CCCCCC1	9	2	+	-7	-4	2	i	0
O=C(O)c1cccc(Cn2cc(Br)cn2)c1	3	5	i	-2	-7	-4	·	·
CC1=C(C(=O)OC(C)C)C(c2cccs2)N2C(=O)CCSC2=N1 (centres undefined)	-6	-2	i	-5	-2	2	i	0
CCOc1ccc(OCCC(=O)OCC(=O)c2c(N)n(C)c(=O)n(C)c2=O)cc1	2	19	i	0	-13	12	·	·
O=C(c1cccc(Oc2ccccc2)c1)N1CCN(c2ccccn2)CC1	14	-5	i	-6	8	-3	·	·
CC(=O)c1ccccc1OCCOc1ncnc2sccc12	-3	5	i	-4	1	7	·	·
COc1ccc(C(=O)NC(=S)Nc2cccc(S(=O)(=O)N3CCOCC3)c2)cc1	2	-16	i	5	2	2	i	0
Cc1cc2ccccc2n1CCNC(=O)COc1ccccc1	-6	49	i	-6	-9	5	·	·
